# Results reported in the supplement of paper PMC11417369.
# In all, about 25,000 sequences were measured (“ln(normalized median fluorescence intensity)”: median about 6.7, highest 2% from about 10 on). The list comes from a sample in which the highest values are over-represented; it also holds similar and randomly drawn sequences.
# System: PfHDP1 homeodomain (GST-tagged)
# Test: gcPBM binding intensity (ln(normalized median fluorescence intensity)); higher = stronger DNA binding
# Method in brief: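 In this array assay, P. falciparum DNA-binding domains with a GST tag, expressed in E. coli, were applied for 1 h to primer-extended double-stranded 36-bp intergenic genomic probes and negative controls on an Agilent 4 × 180k array. Bound protein was visualised with Alexa488 anti-GST antibody at 488 nm. Binding intensity is the highest Masliner-normalised natural-log median intensity across replicate spots of either probe orientation.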
row,Sequence,gcPBM binding intensity (ln)
1,TAAAATATATAAAACTGTACATTTTAAAGGCACAAC [XGTACX_site8342],7.1
2,CATAAATTAATAGTCACACACGTATTTTTTATATAT [CACACA_site2526],6.16
3,AAATAAAATTATAATACATGCATACATACATATATA [TGCATGCA_site69],6.3
4,TTAATTATCCATTTTGCACACATTTTAAAACATGAA [CACACA_site189],10.7
5,GTGTGCAAAAATTGTTGTACATTATATATAAAAAAA [XGTACX_site3246],10.6
6,TTTATTTATATAATTACACACATATATACACAAATG [CACACA_site8903],6.83
7,AGTGCATAATATTTATGTACGTATCACATATATTTT [XGTACX_site5166],10.7
8,TCTTAAAATATATAGGTGCAAAAAAAAAAAAAAAAA,8.62
9,CTTACACCCATATATACACACATGTATATTTTATAT [CACACA_site4462],7.24
10,TTTTTTTAATAGTGTGCACACAATATACAGAAAAAA [CACACA_site8399],11
11,ATAATTTCATAATACGTGCACATAATATATAAAAAA,10.9
12,TATTACACATATTATGTGCACATATATAATCAATAT,10.9
13,AATTTTATTACTTTTACACACCTATATATCATTCAT [CACACA_site7525],6.91
14,AGCTCTTGTCATTTTGCACACACACCCGTATAGGTT [CACACA_site3056],10.3
15,AAAAAAAAAAAAAACACACACAAATTTAATATATAT [CACACA_site1695],6.64
16,TAGTATAATATGAACACACACACACGCACAAAAAAA [CACACA_site7035],7.3
17,CACGCGCCCGGACACACACACACACCCATATATATA [CACACA_site5251],6.84
18,TAAATGCACATATACACACACCCAATTTTAAGTTTT [CACACA_site7428],11.1
19,GGTGCACCCATATACACACACAAATACAATGATAAA [CACACA_site1132],10.2
20,TAGTATGATAACTTGGGTACATAAATATGGAGTATC [XGTACX_site1296],6.81
21,TTATATGCTCAATGTTGTACATGTAGATATATATAT [XGTACX_site8211],9.77
22,TATGTGCATATAAACTCACACATTGTATATTACATG [CACACA_site6106],10.9
23,ACACAAAAAATAAAAATATATATATATTATATATAT [CACACA_negctrl_site1489],7.32

row,Sequence,gcPBM binding intensity (ln)
1,TATGTGCACCCATATACACACACAAATACAATGATA [CACACA_site8295],10.7
2,TTTTTTTTTTATTTTGCACACTTCTAATTTAGTTCT [CACACA_site5828],10.7
3,TTATGTTGTAAATGCACACATACATATACGCAGTTT [CACACA_site3015],9.92
4,AAAAAAAAAATGAGCACACATAAATAAAAACAAACA [CACACA_site1573],7.39
5,ATAAATTTATATACTTGTACATATATATATTACATA [XGTACX_site6697],6.7
6,TAAAACTTATACAAATGTACAAATATATATATATAT [XGTACX_site4661],9.19
7,AGGAAATTTGTTATTGCACACAAATTTTTCTTTTTT [CACACA_site8732],9.48
8,TATTTATATGTATATACATGCACATATATATGAAAC [TGCATGCA_site1005],8.8
9,TTTTTTTTTTATGAAAGTACATATGAAAAATACGAA [XGTACX_site3451],6.53
10,TACAAATATATAAAATGTACATATATATACATATTA [XGTACX_site3029],6.13
11,CTCTTGTCATTTTGCACACACACATGGATAGGTTAT [CACACA_site5655],10.8
12,TATATAATATATAAATGTACTTTTGTCTTATATGAA [XGTACX_site7211],6.32
13,GGACAAGTTAAACGCACACAAATATATACCCCCATA [CACACA_site4996],7.91
14,AAAAAATTATAAAAGTGTACATATATATATATATAT [XGTACX_site154],9.48
15,TATTAATGCAAATGTTATATGTGCATACATAAATGT [CACACA_negctrl_site790],10.9
16,ATTTATATATCGCCCACACACATGTGATTATTTATA [CACACA_site6905],7
17,CATTTGCCCAGGCACACACACATAAAAAGAAAAATA [CACACA_site356],6.34
18,AAGAAAAACAATGAGATAAAGAAGAGAAAATATGTC [TGCATGCA_negctrl_site415],6.88
19,ATATGTAGAAGTAATGCACACATATGTATATATATA [CACACA_site8796],10.3
20,CATATATATCGTAATGCACACATGTAATTTCATAAT [CACACA_site811],10.7
21,GCTAAAAGTATATGCACACACATATAGATGCACATA [CACACA_site6868],10.7
22,ATGAAACAGTAACATTGTACTTTTACAAAAAAATAA [XGTACX_site806],6.25
